Laboratory results: the supplement of paper PMC6555819

Key:
Assay in all cases: PBM binding z-score (relative to random genomic background probes); higher = stronger binding; sequences stand for … in GC…GCGATTGACAGCGTAGAATGAAGG
[1] = test system: FXR:RXRa (NR concentration 270 nM, RXRa partner concentration 90 nM)
Summary of the method: (§1)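 Each nuclear receptor dimer, without ligand, was incubated for 1 h on custom Agilent 4×180K protein-binding microarrays. Binding was detected with antibodies against each partner (one per run), and scanned fluorescence was regression-normalized. The binding z-scores are referenced to random human genomic background probes.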

[2] = test system: LXRa:RXRa (NR concentration 270 nM, RXRa partner concentration 90 nM)
Summary of the method: as §1

[3] = test system: LXRa homodimer (NR concentration 270 nM)
Summary of the method: as §1

[4] = test system: LXRb:RXRa (NR concentration 270 nM, RXRa partner concentration 90 nM)
Summary of the method: as §1

[5] = test system: LXRb homodimer (NR concentration 270 nM)
Summary of the method: as §1

[6] = test system: PPARa:RXRa (NR concentration 270 nM, RXRa partner concentration 90 nM)
Summary of the method: as §1

[7] = test system: PPARg:RXRa (NR concentration 180 nM, RXRa partner concentration 90 nM)
Summary of the method: as §1

[8] = test system: PPARg:RXRa 270nM:90nM, anti-RXR (NR concentration 270 nM, RXRa partner concentration 90 nM)
Summary of the method: as §1

[9] = test system: PPARg:RXRa 30nM:10nM, anti-RXR (NR concentration 30 nM, RXRa partner concentration 10 nM)
Summary of the method: as §1

[10] = test system: PPARg:RXRa 90nM:30nM, anti-RXR (NR concentration 90 nM, RXRa partner concentration 30 nM)
Summary of the method: as §1

[11] = test system: PPARg:RXRa DBDmut IVT, anti-RXR (DBD mutation: RXRa K156A/R161A, NR concentration 270 nM, RXRa partner concentration 90 nM)
Summary of the method: as §1

[12] = test system: PPARg:RXRa IVT, anti-PPARg (NR concentration 270 nM, RXRa partner concentration 90 nM)
Summary of the method: as §1

[13] = test system: PPARg DBDmut:RXRa IVT, anti-PPARg (DBD mutation: PPARg1 K132A/R137A, NR concentration 270 nM, RXRa partner concentration 90 nM)
Summary of the method: as §1

[14] = test system: PPARg DBDmut IVT, anti-PPARg (DBD mutation: PPARg1 K132A/R137A, NR concentration 270 nM)
Summary of the method: as §1

[15] = test system: PPARg homodimer (NR concentration 180 nM)
Summary of the method: as §1

[16] = test system: PXR:RXRa (NR concentration 270 nM, RXRa partner concentration 90 nM)
Summary of the method: as §1

[17] = test system: PXR homodimer (NR concentration 270 nM)
Summary of the method: as §1

[18] = test system: RARa:RXR (NR concentration 270 nM, RXRa partner concentration 90 nM)
Summary of the method: as §1

[19] = test system: RARa homodimer (NR concentration 270 nM)
Summary of the method: as §1

[20] = test system: RARb:RXRa (NR concentration 270 nM, RXRa partner concentration 90 nM)
Summary of the method: as §1

Row | Sequence | PBM binding z-score [1] | PBM binding z-score [2] | PBM binding z-score [3] | PBM binding z-score [4] | PBM binding z-score [5] | PBM binding z-score [6] | PBM binding z-score [7] | PBM binding z-score [8] | PBM binding z-score [9] | PBM binding z-score [10] | PBM binding z-score [11] | PBM binding z-score [12] | PBM binding z-score [13] | PBM binding z-score [14] | PBM binding z-score [15] | PBM binding z-score [16] | PBM binding z-score [17] | PBM binding z-score [18] | PBM binding z-score [19] | PBM binding z-score [20]
1 | GCTAGGAGGCCATTTGGGTCACTCAATGACGGGC | 0.677 | 0.0368 | -0.495 | 0.118 | -0.985 | 1.73 | 0.825 | 0.402 | -0.518 | 0.187 | 1.91 | 2.38 | -0.861 | -0.88 | 0.287 | 1.21 | 1.1 | 1.04 | -0.719 | 1.95
2 | CGTCCAAGTTCAGAGAGGTCAGTGAATGCCGAGT | 3.32 | 3.64 | 3.27 | 3.1 | 0.431 | 3.19 | 0.531 | 1.5 | -0.176 | 0.671 | 0.453 | 0.71 | -0.268 | -0.219 | 4.09 | 6.4 | 13 | 3.9 | 1.51 | 4.09
3 | CCGACTGGGGCAAAGGTTGCCATACTCAGTACGA | -0.0811 | -0.081 | -0.3 | 0.302 | -1.06 | 4.05 | 9.16 | 7.89 | 7.65 | 8.16 | 4.21 | 4.73 | -0.511 | -0.658 | 0.733 | 0.388 | -0.135 | 1.14 | -0.228 | 1.03
4 | TTATCAAGGTGAGCTGAGGTCGTTGATCCAACTC | 1.87 | 1.22 | -0.0853 | 0.999 | -0.746 | 1.87 | 0.583 | 1.19 | 0.537 | 0.566 | 1.53 | 2.79 | 0.246 | -0.126 | 0.465 | 4.8 | 0.706 | 1.99 | -0.272 | 1.85
5 | GCTAGTTGGTCAGTAAAAGGTCACAGACCGGTCG | 3.72 | 4.57 | 4.2 | 4.1 | 0.607 | 5.07 | 3.41 | 4.95 | 2.71 | 4.5 | 1.25 | 3.03 | -0.272 | 0.44 | 3.83 | 4.92 | 1.24 | 6.32 | 1.97 | 4.51
6 | GCAACGAGGGCAAGTTGATAGCAGAGTTTGATGG | 0.996 | 0.513 | -0.434 | 0.332 | -0.572 | 1.49 | 0.841 | 1 | 0.0166 | 0.481 | 2.75 | 1.85 | -0.194 | -0.32 | 0.288 | 0.924 | 0.464 | 0.816 | -0.0307 | 2.8
7 | TCGTGTAGATCAACAGGAGGTTAAGAAAGATCGA | -0.127 | 1.13 | 0.0557 | 0.789 | -0.51 | 1.22 | -0.0865 | 1.04 | 1.84 | 1.52 | 0.943 | 0.0646 | 0.363 | -0.42 | 0.211 | 0.488 | -0.663 | 1.06 | -0.074 | 0.441
8 | GCTGGCAGGCCATTTGGGTCACTCAATGACGGGC | 0.108 | 0.0335 | -0.419 | -0.156 | -0.843 | 1.3 | 0.526 | 0.786 | -0.361 | 0.136 | 0.621 | 1.63 | -1.06 | -1.22 | -0.317 | 0.654 | 0.117 | 0.679 | -0.882 | 1.63
9 | ATCTATAGGTAAGACTCAGTTCAGTGAAGAACGC | 0.179 | 0.424 | 0.389 | 0.171 | 0.635 | 0.073 | 0.534 | 0.23 | 0.292 | 0.169 | 1 | 0.562 | 0.789 | 1.3 | 0.365 | 1.49 | 1.21 | 0.627 | 0.874 | 0.432
10 | TCATATAGGTAAAGGGTGAAAGTCGGTGTGGTAA | 1.34 | 1.71 | 0.489 | 1.71 | 0.233 | 4.48 | 7.16 | 7.21 | 7.16 | 7.63 | 4.48 | 4.59 | 0.928 | 1.03 | 1.99 | 1.31 | 0.961 | 2.03 | 2.05 | 1.46
11 | ACTAGCAGGCCAAGTTTGGGTCGCTCAAACAAAG | -0.398 | -0.635 | -0.922 | -0.551 | -0.759 | -0.185 | -0.746 | -0.638 | -1.08 | -1.15 | 0.683 | 0.332 | -0.842 | -0.527 | -0.566 | -0.33 | -0.606 | -0.147 | -1.09 | 0.491
12 | ACTCGGAGGACAAAGGACAGAGCTACGCCAGTGA | -0.12 | -0.373 | -0.502 | -0.866 | -0.449 | -0.215 | 1.23 | 1.16 | 0.109 | 0.942 | -0.0501 | -0.429 | -0.346 | -1.22 | -0.327 | -0.688 | -0.112 | -0.495 | -0.7 | 1.62
13 | TGGCCTAGGTCATTGGGCCAGTATAGTACGCATC | 4.33 | 2.98 | -0.242 | 1.44 | -0.839 | 3.79 | 3.3 | 3.34 | 0.438 | 2.2 | 1.95 | 3.78 | -0.594 | -1.26 | 1.98 | 1.4 | -0.797 | 1.97 | -0.131 | 3.72
14 | ACTATTTGTTGACTTAGGGCAACCGATACGACGC | 0.226 | 0.188 | 0.404 | 0.344 | 1.56 | 0.197 | 0.97 | 0.737 | 0.434 | 0.364 | 0.22 | 0.532 | 1.51 | 1.78 | 0.884 | 0.185 | 0.38 | 0.364 | 0.997 | 1.03
